Measured values published in PubChem BioAssay (Tox21).
Activity calls are given as the source filed them. Calls follow the shape of the dose curve; as a rule, active = well fitted curve in the direction sought with a large enough effect in the repeat runs; inconclusive = weak or mixed curves; inactive = flat fitted curve, though single readings scatter. Positions of bridges follow the written chain, without caps; N, C: chain ends. Non-standard residues stand in square brackets, D forms with d. Residues, ends and D or L forms follow the SMILES beside them. hArg = N=C(N)NCCCC[C@H](N)C(=O)O; Mpa = O=C(O)CCS
% is scaled to controls: 0 for no effect and ±100 for the full control effect.

Assay: qHTS assay to test for compound auto fluorescence at 460 nm (blue) in HEK293 cell free culture (AID 720681)
Conditions: cell-free medium, autofluorescence 405/460 nm (blue); series mostly up to 91.3 µM
From the text: U.S. Tox21 Program National Center for Advancing Translational Sciences [NCATS] NIH Chemical Genomics Center [NCGC] U.S. Environmental Protection Agency [EPA] National Institutes of Environmental Health Sciences [NIEHS] National Toxicology Program [NTP] U.S. Food and Drug Administration [FDA] Tox21 Assay Overview: Compound auto fluorescence often interferes with screening of the compound library against various biological targets and signaling pathways. Some of these compounds may have fluorophoric properties. Such properties may interfere with the assay outputs resulting in false positives and/or negatives. To decrease such complications and ensure the compound activities are relevant in terms of biological response, the Tox21 10K compound library was screened for auto fluorescence. From the fluorophores used as reporter signals in our screening assays, the auto fluorescence equivalencies of compounds against three fluorophores have been evaluated: Triamterene, Fluorescein and Rose Bengal sodium for blue, green and red fluorescence, respectively. The fluorescence intensities were measured using Excitation/Emission wavelengths at 405/460nm, 485/535nm and 540/590nm for blue, green and red labels, respectively. This assay includes the blue fluorescence data.
Tox21 Assay Protocol Summary: 5 uL of culture medium (DMEM containing 10% FBS) per well was dispensed into black wall/clear bottom 1536-well plates using a Multidrop Combi Dispenser (ThermoFisher Scientific, Waltham, MA). After 23 nL compound or DMSO vehicle was transferred into assay plate by a pintool work station (Kalypsys, San Diego, CA), fluorescence intensities in the assay plates were measured by an Envision (PerkinElmer, Shelton, CT) plate reader using three labels for measuring blue, green and red fluorescence at […] 460, 535 and 590nm respectively.
For `C/C(CC(C)C)=N\O`, the outcome was “inactive”. For `CC/C(C)=N\O[Si](C)(O/N=C(\C)CC)O/N=C(\C)CC`, the outcome was “inactive”. For `COC(=O)c1cccc(Cl)c1`, the outcome was “inactive”. For `C/C=C(\C)C(C)=O`, the outcome was “inactive”. For `CCC(=O)c1c(O)cc(O)cc1O`, the outcome was “inactive”. In the case of `CCC(C)C(=O)OCCc1ccccc1` (stereo not given), the outcome is reported as “inactive”. For `COP(=O)(O)OP(=O)(O)OC`, the outcome was “inactive”. For `OCC1(CO)COCOC1`, the outcome was “inactive”. For `CC1c2ccccc2CN1NC(=O)c1ccc(Cl)c(S(N)(=O)=O)c1` (stereo not given), the outcome was “inactive”. In the case of `CCCCCCCCCCCCCCCCCC#N`, the outcome is reported as “inactive”. For `CCn1cc(C(=O)O)c(=O)c2cnc(N3CCCC3)nc21`, the fluorescence, % of fluorescent control was 0.169% [at 18.6 µM] (inactive). In the case of `CC1CC(=O)CC(C)(C)C1` (stereo not given), the outcome is reported as “inactive”. For `CC/C=C\CCOC(=O)c1ccccc1O`, the outcome was “inactive”. With `CC1(C)Oc2ccc(C#N)cc2[C@@H](N2CCCC2=O)[C@@H]1O` the outcome was “inactive”. With `CCC(C)OC(C)CC` (stereo not given) the outcome was “inactive”. With `COc1c2occc2c(OC)c2c(=O)cc(C)oc12` the fluorescence, % of fluorescent control was -0.0224% [at 18.6 µM] (inactive). For `CCCCOCC(C)O` (stereo not given), the outcome was “inactive”. For `Cc1c(Cl)cccc1Cl`, the outcome was “inactive”. In the case of `COc1nc(N)nc2nc[nH]c12`, the outcome is reported as “inactive”. In the case of `N#Cc1cscn1`, the outcome is reported as “inactive”. For `NC(=O)[C@@H]1CSSCCC(=O)N[C@@H](CCCCN=C(N)N)C(=O)NCC(=O)N[C@@H](CC(=O)O)C(=O)N[C@@H](Cc2c[nH]c3ccccc23)C(=O)N2CCC[C@H]2C(=O)N1` ([Mpa][hArg]GDWPC-NH2; disulfide 1-7), the outcome was “inactive”. In the case of `CC(C)[C@H]1CC[C@H](C)C[C@@H]1O`, the outcome is reported as “inactive”. With `Cc1ccnc(N)c1` the outcome was “inactive”. In the case of `C[Si]1(C)O[Si](C)(C)O[Si](C)(C)O[Si](C)(C)O[Si](C)(C)O1`, the outcome is reported as “inactive”. For `c1ccc2cnccc2c1`, the outcome was “inactive”. With `C=CC/C=C/C` the outcome was “inactive”. For `CC1=C(O)C(=O)C(C)O1` (stereo not given), the outcome was “inactive”. With `Cc1ccc(C(C)NC(=O)[C@@H](NC(=O)OC(C)C)C(C)C)cc1` (stereo not given in full) the outcome was “inactive”. In the case of `c1ccc2c(CC3=NCCN3)cccc2c1`, the outcome is reported as “inactive”. In the case of `CCCC(CC)c1ccccc1` (stereo not given), the outcome is reported as “inactive”. With `Cc1c(C(=O)c2c[nH]n(C)c2=O)ccc(S(C)(=O)=O)c1C1=NOCC1` the outcome was “inactive”. For `CCC[C@@H]1C[C@@H](C(=O)N[C@@H]([C@H]2O[C@H](SC)[C@H](O)[C@@H](O)[C@H]2O)[C@@H](C)O)N(C)C1`, the outcome was “inactive”. With `CC(=O)O[C@H]1C[C@@H]2CC[C@@]1(C)C2(C)C` the outcome was “inactive”. With `Nc1nc(-c2ccccc2)c(Br)c(=O)[nH]1` the outcome was “inactive”. For `CCCCOC(=O)C(C)O` (stereo not given), the outcome was “inactive”. With `CCO` the outcome was “inactive”. With `NCC1(Cc2noc(=O)[nH]2)CCCCC1` the outcome was “inactive”. In the case of `O=C1CCCCO1`, the outcome is reported as “inactive”. In the case of `C=Cc1ccc(C(C)(C)C)cc1`, the outcome is reported as “inactive”. For `CC(S)C(C)S` (stereo not given), the outcome was “inactive”.
